Results on 55 compounds are retold here after PubChem BioAssay AID686978 (National Center for Advancing Translational Sciences (NCATS), 2013).

Screen size: about 420,000 compounds; about 64,000 (15%) were called active. Not shown: some 27% with an inconclusive outcome. Only a sample is shown. A number with no mark means an inactive call. The call rests on the fitted dose curve; in most records, active means well fitted inhibition curve with a large enough effect; inconclusive means small, poorly fitted or top-dose-only effect; inactive means flat fitted curve, though single readings scatter.
On the % scale 0 is the no-effect control and ±100 the full control effect; potency means the concentration at half of the fitted maximal effect.

This assay can be described thus: qHTS for Inhibitors of human tyrosyl-DNA phosphodiesterase 1 (TDP1): qHTS in cells in absence of CPT. Further: nearly all actives have a fitted effect of over 55% in size. To be noted: DT40 Tdp1-/- hTDP1 cells, no CPT, ATP luminescence, 48 h; activity change, negative = growth inhibition: at 46.2 µM (top of the series). In a few lines: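 No-CPT arm: Tdp1-/-;hTDP1 DT40 cells (400/well) plus compounds, incubated ≥48 hr at 37 °C. Readout CellTiter-Glo luminescence.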
Background: qHTS replaces the single test concentration by a dilution series.
For `OC(CBr)C[n+]1cccc2cc(Br)ccc21` (stereo not given), the Potency was 11.2 µM (active).
For the compound `COCCNc1nc2nonc2nc1N1CCCC1c1nccs1` (stereo not given), the “activity change, negative = growth inhibition” value is 3.79%.
Still for that read-out and setting: in the case of `OC(COc1ccccc1)Cn1cc(Br)cn1` (stereo not given) it was 24%; in that of `CCC(=O)Nc1ccc2c(c1)nc(CCN1CCN(C)CC1)n2C`, 1.99%.
On to `Cc1ccc(SCC(=O)Nc2nncs2)cc1`, for which the “activity change, negative = growth inhibition” value was 0.103%.
On the same count and under the same terms, in the case of `O=C(NNC(=O)C(O)c1ccccc1)NC1CCCCC1` (stereo not given) it was 9.61%.
Same read-out and setting: in the case of `Nc1cccc(-c2cncc(N3CCN(Cc4ccccn4)CC3)n2)c1` it was -26.4%; in that of `COC(=O)c1ccc(N(CC(=O)NC2CCCC2)C(=O)CNC(=O)c2ccco2)cc1`, -8.13%.
The same measure, in the same setting: the same measure for `Cc1ccccc1C1=N/C(=C/c2cccnc2)C(=O)O1`: -15.2%.
For `O=C(CN(C(=O)c1csnn1)c1ccc(Br)cc1)NC1CCCC1`, the “activity change, negative = growth inhibition” value is -4.15%.
On the same count and under the same terms, in the case of `Cc1ccc(SCC2=NNC(=O)C2)cc1` it was -8.57%.
As to `Cc1cc(C)c(-c2csc(NC(=O)CCCc3nc4ccccc4c(=O)[nH]3)n2)c(C)c1`, the Potency is 8.2 µM (active).
`CC(C)n1ncc2c(C(=O)Nc3ccc(CC#N)cc3)cc(C3CC3)nc21`: the Potency was 13 µM (active).
Consider `CN(C(=O)c1cccc(NC(=O)Cc2cccc(NC(=O)C3CCCN(C(=O)C4CC4)C3)c2)c1)C1CCC1` (stereo not given), for which the “activity change, negative = growth inhibition” value was -29.4%.
The same measure, in the same setting: in the case of `CCOC(=O)c1c(-c2ccccc2)oc2ccc(OCC(=O)NN)cc12` it was 1.78%; in that of `CC(C)(C)C(=O)Nc1ccc(-c2cn3cccnc3n2)cc1`, -10.1%; in that of `COc1ccccc1-n1c(CNC(=O)c2ccccc2)nnc1SCC(=O)Nc1nnc(C)s1`, -9.04%.
In the case of `COc1ccc(NC(=O)c2cc3cc(C)ccc3n2C)cc1`, the “activity change, negative = growth inhibition” value is -27.1%.
For `CCn1c(=S)sc2c(=O)n(CC(=O)Nc3ccc(OC)cc3)c(C)nc21`, the “activity change, negative = growth inhibition” value is 8.25%.
Still for that read-out and setting: the same measure for `O=C(C[C@H]1CC[C@@H](NC(=O)c2ccncc2)[C@@H](CO)O1)NCC1CC1`: -1.98%.
Take `Cc1cccc(-c2c(NC(=O)c3ccco3)oc3ccc(Cl)cc3c2=O)c1`: the Potency was 25.9 µM (active).
Still for that read-out and setting: the same measure for `Cc1cccc(N(Cc2ccccc2)C(=O)c2cc(S(=O)(=O)N3CCOCC3)ccc2F)c1`: 18.4 µM (active).
On the same count and under the same terms, in the case of `CC(=O)N1CCOc2ccc(S(=O)(=O)N3CCC(C(=O)Nc4ccccc4F)CC3)cc21` it was “inactive”.
As to `O=S1(=O)CC(N2CCN(CCO)CC2)CN1Cc1cn(Cc2cccc(Cl)c2)nn1` (stereo not given), the “activity change, negative = growth inhibition” value is 6.99%.
On the same count and under the same terms, in the case of `Cc1ccc(Cl)cc1NC(=O)COC(=O)C1CCCCC1` it was -4.84%.
For the compound `CC(C)(C)CN1CCNC(=O)C1CC(=O)NC1Cc2ccccc2C1` (stereo not given), the “activity change, negative = growth inhibition” value is 1.76%.
Take `NC(=O)c1ccc(NC(=O)COC(=O)c2ccc([N+](=O)[O-])cc2)cc1`: the “activity change, negative = growth inhibition” value is 23.4%.
Still for that read-out and setting: the same measure for `COc1cccc(OCc2nnc3n2N=C(c2ccccc2)C(CC(=O)O)S3)c1` (stereo not given): -1.23%; for `CC(C)(C)c1cc[n+](-c2[nH]c(=O)sc2/C=N/N=C(\[O-])c2ccccc2)cc1`: 1.02%.
Same read-out and setting: in the case of `CN(C(=O)CN(CCO)CC(=O)N(C)C(C)(C)Cc1ccccc1)C(C)(C)Cc1ccccc1` it was -1.77%.
Regarding `COc1ccccc1CNC(=O)CCn1c(=O)c2ccccc2n(CC(=O)Nc2cccc(Cl)c2)c1=O`, the Potency is 18.4 µM (active).
Turning to `Cc1ccc(N(C)C(=O)C2CCN(S(=O)(=O)c3ccc4c(c3)CCCN4C(=O)C3CCC3)CC2)cc1`, the Potency is 16.4 µM (active).
`O=c1nc2s/c(=C\c3ccco3)c(=O)n2nc1Cc1ccccc1`: the “activity change, negative = growth inhibition” value is -27.8%.
Same read-out and setting: the same measure for `CCN(c1ccccc1)S(=O)(=O)c1cccc(C(=O)O)c1`: 11.1%.
On the same count and under the same terms, the same measure for `COCCNC(=O)CSc1c(C)cnc2c1c(=O)n(C)c(=O)n2C`: 1.96%.
In the case of `CN1CCN(c2ccc(NC(=O)c3cc(Cl)c4c(c3)OCCO4)cc2)CC1`, the Potency was 29.1 µM (active).
With `COc1cc(S(=O)(=O)Nc2ncn[nH]2)ccc1Cl`, the “activity change, negative = growth inhibition” value was 0.0265%.
The same measure, in the same setting: the same measure for `Cc1ccccc1Nc1nnc(C)c(=O)[nH]1`: -2.18%; for `CC(C)/C=N/NC(=O)c1cc(Br)ccc1O`: -12.7%.
Same read-out and setting: in the case of `Cc1ccc(Cl)c(OCC(=O)N2CCc3ccccc3C2)c1` it was -4.58%.
For `CCOC(=O)[C@]12CCC=C1N(Cc1ccco1)C(=O)[C@H](CC(=O)NCc1cccc(C(F)(F)F)c1)C2`, the Potency was 25.9 µM (active).
As to `C[C@H]1CN([C@@H](C)CO)C(=O)CCCn2cc(nn2)CO[C@@H]1CN(C)S(=O)(=O)c1ccc(-n2cccn2)cc1`, the “activity change, negative = growth inhibition” value was -29.1%.
The same measure, in the same setting: the same measure for `CN1C(=O)CC(N2CCN(c3ccccn3)CC2)C1=O` (stereo not given): -6.92%.
On to `Fc1ccc(-c2csc(-c3ccc(C4SCCS4)cc3)n2)cc1F`, for which the Potency entry is “inactive”.
As for `C=CCSc1ccc(S(=O)(=O)N2CCN(C)CC2)cn1`, the “activity change, negative = growth inhibition” value was -4.94%.
Regarding `Cc1cc(Cl)ccc1N1C(=O)CC(SCCC(=O)O)C1=O` (stereo not given), the “activity change, negative = growth inhibition” value is -7.11%.
As for `COc1cccc(CNCc2c(C(=O)O)n(Cc3ccc(C)cc3)c3cc(C)ccc23)c1OC`, the Potency was 16.4 µM (active).
On to `CCNS(=O)(=O)c1ccc(NC(=O)CSc2nc(-c3ccco3)cc(C(F)(F)F)n2)cc1`, for which the Potency is 7.31 µM (active).
For the compound `Cc1csc(NC(=O)c2ccc(-c3ccc(Cl)cc3Cl)o2)n1`, the Potency is 5.17 µM (active).
On to `O=C(Cc1nc2ccccc2[nH]c1=O)c1ccc(Cl)cc1`, for which the “activity change, negative = growth inhibition” value is -23.9%.
Turning to `CSc1nc2ccc(S(=O)(=O)N3CCc4ccccc43)cc2s1`, the Potency is 23.1 µM (active).
With `COc1ccc(CN2CCCC(CNC(=O)c3ccc(F)cc3)C2)cc1OC` (stereo not given), the “activity change, negative = growth inhibition” value was -13.6%.
On to `Cc1cc(C)nc(NC2=NCC(=O)N2c2ccc(Cl)cc2)n1`, for which the “activity change, negative = growth inhibition” value was -7.59%.
On the same count and under the same terms, the same measure for `C[C@H]1CN([C@@H](C)CO)C(=O)CCCn2cc(nn2)CO[C@@H]1CN(C)C(=O)Nc1ccccc1`: 9.92%; for `COc1ccccc1N1CCN(Cc2nnnn2CCc2ccccc2)CC1`: -21.4%.
